Hits are enriched below; roughly 6.6% of the tested compounds scored in any of these assays.
Autofluor counter: counter-screen for toxin protease inhibitors: compound fluorescence; compound autofluorescence counterscreen, microsphere flow cytometry; active compounds read high; fluorescence intensity (test concentration not listed); 3.1% of 360,000 active; AID 624483; in the data active means fluorescence intensity above about 16000
BoNT-A LC inh2: inhibitors of Botulinum neurotoxin A light chain protease. multiplex microsphere protease substrate cleavage, flow cytometry. AID 588499. inhibition, % at 10 µM. 0.17% of 360,000 active
BoNT F protease: blocks Botulinum neurotoxin F light chain protease; Multiplex microsphere protease cleavage assay, flow cytometry; 0.22% of 360,000 active; AID 588497; inhibition, % at 10 µM; in the data active means inhibition above about 35%, passing the limit was not always enough
GDH-TPI counter: GDH-TPI coupled enzyme inhibition counter-screen. GDH-TPI coupled enzyme counterscreen, NADH absorbance. inhibition, % at 4.8 µM. 1.2% of 360,000 active. AID 588335; in the data active means inhibition above about 30%
Anthrax LF inh2: blocks Bacillus anthracis lethal factor protease. P15917. multiplex microsphere protease cleavage assay, LF. inhibition, % at 10 µM. 0.12% of 360,000 active. AID 588501
Target sequence (P15917 whole entry, looked up): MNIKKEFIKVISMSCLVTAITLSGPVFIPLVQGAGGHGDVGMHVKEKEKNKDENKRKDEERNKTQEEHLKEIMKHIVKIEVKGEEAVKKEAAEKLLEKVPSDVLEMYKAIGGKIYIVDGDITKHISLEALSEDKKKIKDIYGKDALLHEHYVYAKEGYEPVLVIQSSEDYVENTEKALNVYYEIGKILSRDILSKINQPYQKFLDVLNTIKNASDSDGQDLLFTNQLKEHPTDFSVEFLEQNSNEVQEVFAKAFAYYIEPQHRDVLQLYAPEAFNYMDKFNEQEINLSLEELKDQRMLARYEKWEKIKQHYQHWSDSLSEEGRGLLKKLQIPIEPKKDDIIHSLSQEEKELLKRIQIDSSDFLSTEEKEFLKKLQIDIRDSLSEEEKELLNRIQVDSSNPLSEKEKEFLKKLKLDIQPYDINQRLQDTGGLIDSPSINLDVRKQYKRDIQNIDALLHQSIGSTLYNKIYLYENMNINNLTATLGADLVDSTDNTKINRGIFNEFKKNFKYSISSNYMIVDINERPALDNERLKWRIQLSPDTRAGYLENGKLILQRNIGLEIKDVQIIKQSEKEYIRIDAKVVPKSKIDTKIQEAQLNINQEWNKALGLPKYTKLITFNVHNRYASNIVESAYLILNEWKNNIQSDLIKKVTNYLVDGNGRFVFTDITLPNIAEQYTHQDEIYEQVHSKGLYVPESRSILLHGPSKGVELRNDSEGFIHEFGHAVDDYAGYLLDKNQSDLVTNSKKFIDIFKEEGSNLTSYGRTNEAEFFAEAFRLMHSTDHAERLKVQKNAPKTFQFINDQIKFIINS
FBA Mtb inh: inhibits M. tuberculosis FBA enzyme. 2.3% of 360,000 active. inhibition, % at 1 µM. purified M. tuberculosis FBA, fluorescence read-out. AID 588726; in the data active means inhibition above about 27%
Hits are given with their value. Unless noted, no stated cut-off is given here; in the data, active means inhibition above about 30%; inconclusive means no clear call, values can overlap the other calls; inactive means below that.

`Cc1cc(C(=O)NCC(c2ccco2)N(C)C)no1` (stereo not drawn) gave Autofluor counter 19860, BoNT-A LC inh2 inactive, BoNT F protease inactive, GDH-TPI counter inactive, Anthrax LF inh2 inactive and FBA Mtb inh inactive.
For CC(NC(=O)c1ccc(OC2CCN(C(=O)c3cccnc3)CC2)cc1)C1CC1 (stereo not drawn) the results were Autofluor counter inactive, BoNT-A LC inh2 inactive, BoNT F protease inactive, GDH-TPI counter inactive, Anthrax LF inh2 inactive and FBA Mtb inh inactive.
For C[C@H]1COC(=O)[C@@H](CC(=O)OC(C)(C)C)C/C=C\C[C@@H](CC(=O)N(CCO)Cc2ccccc2)C(=O)N1 the results were Autofluor counter inactive, BoNT-A LC inh2 inactive, BoNT F protease inactive, GDH-TPI counter inactive, Anthrax LF inh2 inactive and FBA Mtb inh inactive.
O=C(COC(=O)c1ccco1)NCCNC(=O)COC(=O)c1ccco1 was read as Autofluor counter inactive, BoNT-A LC inh2 inactive, BoNT F protease inactive, GDH-TPI counter inactive, Anthrax LF inh2 inactive and FBA Mtb inh inactive.
Cc1ccc2oc3c(c(=O)c2c1)C(c1cccc(Br)c1)N(Cc1ccco1)C3=O (stereo not drawn) was read as Autofluor counter 18391, BoNT-A LC inh2 inactive, BoNT F protease inactive, GDH-TPI counter inactive, Anthrax LF inh2 inactive and FBA Mtb inh inactive.
Screening CCOC(=O)Nc1ccc(Oc2ccccc2)cc1 returned Autofluor counter 24151, BoNT-A LC inh2 inactive, BoNT F protease inactive, GDH-TPI counter inactive, Anthrax LF inh2 inactive and FBA Mtb inh inactive.
For CCC(C)(C(=O)NC1CCCCC1)N(Cc1cccs1)C(=O)c1ccc(=O)[nH]c1 (stereo not drawn) the results were Autofluor counter inactive, BoNT-A LC inh2 inactive, BoNT F protease inactive, GDH-TPI counter inactive, Anthrax LF inh2 inactive and FBA Mtb inh inactive.
Cc1cc(C)nc(N2CCCC(C(=O)Nc3cc(F)ccc3C)C2)n1 (stereo not drawn) was read as Autofluor counter 22529, BoNT-A LC inh2 inactive, BoNT F protease inactive, GDH-TPI counter inactive, Anthrax LF inh2 inactive and FBA Mtb inh inactive.
`O=C(NNC(=O)c1cc2cc(OC(F)(F)F)ccc2[nH]1)c1cccc(C(F)(F)F)c1` gave Autofluor counter inactive, BoNT-A LC inh2 inconclusive, BoNT F protease inconclusive, GDH-TPI counter inactive, Anthrax LF inh2 inactive and FBA Mtb inh inactive.
CC1(C)CC(=O)C2=C(C1)Nc1ccccc1NC2c1ccccn1 (stereo not drawn) was read as Autofluor counter inactive, BoNT-A LC inh2 inactive, BoNT F protease inactive, GDH-TPI counter 42, Anthrax LF inh2 inactive and FBA Mtb inh inactive.
`COC(=O)C1=C(O)/C(=C/c2ccc(OCC(=O)Nc3ccc(OC)cc3)cc2)N=C1C` gave Autofluor counter inactive, BoNT-A LC inh2 inactive, BoNT F protease inactive, GDH-TPI counter 34, Anthrax LF inh2 inactive and FBA Mtb inh inactive.
For CCN(C(=O)COC(=O)c1cccc(-n2cnnn2)c1)C1CCCCC1 the results were Autofluor counter inactive, BoNT-A LC inh2 inactive, BoNT F protease inactive, GDH-TPI counter inactive, Anthrax LF inh2 inactive and FBA Mtb inh inactive.
Screening CC(C)[C@H](CO)Nc1nc(Nc2ccc(Cl)c(C(=O)O)c2)c2ncn(C(C)C)c2n1 returned Autofluor counter inactive, BoNT-A LC inh2 inactive, BoNT F protease inactive, GDH-TPI counter inactive, Anthrax LF inh2 inactive and FBA Mtb inh inactive.
Screening Cn1nc(C(F)(F)F)c(C(=O)Nc2ccc(F)cc2F)c1Sc1ccc(Cl)cc1 returned Autofluor counter inactive, BoNT-A LC inh2 inactive, BoNT F protease inactive, GDH-TPI counter inactive, Anthrax LF inh2 inactive and FBA Mtb inh inactive.
For CCN1CCN(C2=CC3=CC(=C(C#N)C#N)CCC3CC2)CC1 (stereo not drawn) the results were Autofluor counter 30604, BoNT-A LC inh2 inactive, BoNT F protease 48, GDH-TPI counter inactive, Anthrax LF inh2 inactive and FBA Mtb inh inactive.
`CCOC(=O)c1[nH]c(C)c(C(=O)C(C)C)c1C` gave Autofluor counter 16910, BoNT-A LC inh2 inactive, BoNT F protease inactive, GDH-TPI counter inactive, Anthrax LF inh2 inactive and FBA Mtb inh inactive.
`COc1ccc(C(=O)N/N=C\C(C)=C\c2ccccc2)cc1OC` gave Autofluor counter inactive, BoNT-A LC inh2 inactive, BoNT F protease inconclusive, GDH-TPI counter 51.0, Anthrax LF inh2 inactive and FBA Mtb inh inactive.
Cc1onc(-c2ccccc2)c1-c1n[nH]c(=S)n1-c1ccccc1Cl was read as Autofluor counter 22416, BoNT-A LC inh2 inactive, BoNT F protease inactive, GDH-TPI counter inactive, Anthrax LF inh2 inactive and FBA Mtb inh inactive.
For CCOC(=O)N(C)C[C@H]1OCc2cnnn2CCCC(=O)N([C@H](C)CO)C[C@H]1C the results were Autofluor counter inactive, BoNT-A LC inh2 inactive, BoNT F protease inactive, GDH-TPI counter inactive, Anthrax LF inh2 inactive and FBA Mtb inh inactive.
O=C(NCCCc1ccccc1)c1cccc(NC(=O)C2CCCCC2)c1 was read as Autofluor counter inactive, BoNT-A LC inh2 inactive, BoNT F protease inactive, GDH-TPI counter inactive, Anthrax LF inh2 inactive and FBA Mtb inh inactive.
`Cc1nc2ccccc2n1/N=C/c1cccnc1` gave Autofluor counter 24451, BoNT-A LC inh2 inactive, BoNT F protease inactive, GDH-TPI counter inactive, Anthrax LF inh2 inactive and FBA Mtb inh inactive.
`O=C(N/N=C/c1cccs1)c1ccc(NC(=O)c2ccccc2Cl)cc1` gave Autofluor counter inactive, BoNT-A LC inh2 inactive, BoNT F protease inactive, GDH-TPI counter 32.6, Anthrax LF inh2 inactive and FBA Mtb inh inactive.
Screening CC1CN(Cc2ccccc2)c2nc3c(c(=O)n(C)c(=O)n3C)n2C1 (stereo not drawn) returned Autofluor counter 20687, BoNT-A LC inh2 inconclusive, BoNT F protease inactive, GDH-TPI counter inactive, Anthrax LF inh2 inactive and FBA Mtb inh inactive.
Screening COc1cc(/C=C(\C#N)C(=O)c2ccc(O)c(O)c2)cc(I)c1O returned Autofluor counter inactive, BoNT-A LC inh2 inactive, BoNT F protease inactive, GDH-TPI counter 55, Anthrax LF inh2 inactive and FBA Mtb inh inactive.
`O=C(c1ccc(Cn2cc([N+](=O)[O-])cn2)o1)N1CCCCCC1` gave Autofluor counter inactive, BoNT-A LC inh2 inactive, BoNT F protease inactive, GDH-TPI counter inactive, Anthrax LF inh2 inactive and FBA Mtb inh inactive.
COc1ccc(/C=C(/C(=O)c2ccc(Cl)cc2Cl)n2cncn2)cc1 was read as Autofluor counter inactive, BoNT-A LC inh2 inactive, BoNT F protease inactive, GDH-TPI counter 32, Anthrax LF inh2 inactive and FBA Mtb inh inactive.
COc1ccc(C)cc1NC(=O)NCCC1=CCCCC1 was read as Autofluor counter 21584, BoNT-A LC inh2 inactive, BoNT F protease inactive, GDH-TPI counter inactive, Anthrax LF inh2 inactive and FBA Mtb inh inactive.
CC(C)(C)Cc1c(-c2ccc(F)cc2)nc2ccc(Br)cn12 was read as Autofluor counter inactive, BoNT-A LC inh2 inactive, BoNT F protease inactive, GDH-TPI counter inactive, Anthrax LF inh2 inactive and FBA Mtb inh inactive.
Cc1cc(C(C)(C)C)cc(CN2CCN(S(=O)(=O)c3cccs3)CC2)c1O was read as Autofluor counter inactive, BoNT-A LC inh2 inactive, BoNT F protease inactive, GDH-TPI counter inactive, Anthrax LF inh2 inactive and FBA Mtb inh inactive.
`O=C(/C=C/c1ccccc1)Nc1ccc(Cl)cn1` gave Autofluor counter inactive, BoNT-A LC inh2 inactive, BoNT F protease inactive, GDH-TPI counter inactive, Anthrax LF inh2 inactive and FBA Mtb inh inactive.
COc1cc(CN2CCCC(C)C2)cc([N+](=O)[O-])c1O (stereo not drawn) was read as Autofluor counter 23731, BoNT-A LC inh2 inactive, BoNT F protease inactive, GDH-TPI counter inactive, Anthrax LF inh2 inactive and FBA Mtb inh inactive.

High-throughput results deposited in PubChem by several laboratories.
